MRP resist rev: MRP-mediated drug resistance reversal; 85,000 compounds, 0.04% hits; differential viability (reversal), % at 10 µM; H69AR cells + 2 uM doxorubicin, CellTiter-Glo, 72 h; AID 602;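 active = viability drop by adding the cancer drug above about 55%, with treated viability meeting a 40% cutoff, limit read from the data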;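 note: larger differential means the compound sensitizes cells more to doxorubicin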
CD11b adhes enh: CD11b/CD18-fibrinogen binding enhancement; P05107+P11215; K562 CD11b/CD18 adhesion to fibrinogen, ATPlite luminescence; activation, % at 10 µM; 93,000 compounds, 0.07% hits; AID 1499;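 active = 10 µM primary screen giving 50% or more activity, confirmed by 40% or more on retest at that dose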
Target sequence (P05107 whole entry, looked up, other chains not shown): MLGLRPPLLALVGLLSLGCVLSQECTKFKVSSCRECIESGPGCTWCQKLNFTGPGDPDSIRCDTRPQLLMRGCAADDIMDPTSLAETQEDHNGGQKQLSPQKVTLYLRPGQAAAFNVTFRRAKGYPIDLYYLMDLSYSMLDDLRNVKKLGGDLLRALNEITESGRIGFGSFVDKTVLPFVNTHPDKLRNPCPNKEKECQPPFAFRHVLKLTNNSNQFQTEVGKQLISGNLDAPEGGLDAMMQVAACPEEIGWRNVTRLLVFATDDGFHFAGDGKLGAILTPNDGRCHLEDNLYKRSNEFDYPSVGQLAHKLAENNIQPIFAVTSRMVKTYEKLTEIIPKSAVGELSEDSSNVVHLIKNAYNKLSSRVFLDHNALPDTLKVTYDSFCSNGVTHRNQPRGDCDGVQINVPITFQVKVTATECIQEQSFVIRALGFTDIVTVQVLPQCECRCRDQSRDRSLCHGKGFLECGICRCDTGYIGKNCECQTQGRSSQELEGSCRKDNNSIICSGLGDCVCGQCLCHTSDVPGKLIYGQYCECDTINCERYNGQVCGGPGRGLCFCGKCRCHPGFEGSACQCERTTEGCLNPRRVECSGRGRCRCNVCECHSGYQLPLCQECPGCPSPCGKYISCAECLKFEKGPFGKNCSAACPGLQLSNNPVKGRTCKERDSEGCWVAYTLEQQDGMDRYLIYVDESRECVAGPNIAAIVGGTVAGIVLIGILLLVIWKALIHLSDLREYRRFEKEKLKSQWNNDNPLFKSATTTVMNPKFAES
CD11b adhes inh: CD11b/CD18-fibrinogen binding inhibition. P05107+P11215. K562 CD11b/CD18 adhesion to fibrinogen, ATPlite luminescence; Mn2+ added to activate the integrin. inhibition, % at 10 µM. 93,000 compounds, 0.54% hits. AID 1497;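 active = primary inhibition of 50% or more at 10 µM, then 40% or more on retest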
Phagocyt inh: blocks phagocytosis by macrophages; J774A.1 macrophage IgG-bead phagocytosis, imaging; inhibition, % at 5 µM; 110,000 compounds, 0.07% hits; AID 1029;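 active = inhibition above the mean of the plate negative controls plus 5 SD, cut at about 13% in these data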;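 note: phagocytic index as fraction of beads internalized from green versus red external bead signal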
MRP-1 activ: MRP-1 activation; AID 799; 140,000 compounds, 0.61% hits; viability increase, % at 10 µM; H69AR cells + doxorubicin, viability rescue, CellTiter-Glo;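 active = viability gain under doxorubicin at or above a set limit, the compound median plus 3 SD, cut at about 4.7% in these data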;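 note: MRP-1 overexpressing cells given doxorubicin 25 µM after compound pretreatment; 18-22 h compound pretreatment then 72 h with doxorubicin before readout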
sdo1 growth: restores growth of sdo1-depleted yeast; S. cerevisiae sdo1-depleted JHY4D growth rescue, OD600 30 h; hits give high values; pdr5 snq2 efflux-pump mutant strain; z-score at 10 µM; 140,000 compounds, 0.21% hits; AID 817;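 active = z-score above 3 at both the 24 hr and the 30 hr optical density reads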
sdo1 rescue conf: SDO1-depleted yeast growth rescue confirmation. AID 949. S. cerevisiae JHY4D (SDO1-depleted) growth rescue, OD600, 30 h; hits give high values; efflux-deficient strain, SNQ2 and PDR5 mutated. 440 compounds, 44% hits. OD recovery (concentration not given with the values). shares compounds with sdo1 growth;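 active = yeast growth recovered at 30 hours, either rising with dose fitted slope above 0.001 or with average optical density gain above 0.07, some results past the limit were not filed as active; inactive = growth falling with dose or no effect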
Large screens that a line does not name were inactive (follow-up assays come after a bar, where shown); [ ] = another dose, or the depositor's remark. A selection: hits, their analogues and other compounds. The true share with any hit is near 1.3%.

N#C/C(=C\c1ccc(F)cc1)c1n[nH]c(Cn2cncn2)n1	none
O=S(=O)(c1ccc2c(c1)OCCO2)N1CCC(c2nc3ccc(Cl)cc3[nH]2)CC1	sdo1 growth 9.08 | sdo1 rescue conf inactive
Cn1nc(-c2ccc(C(=O)O)cc2)c2ccccc2c1=O	none
COc1ccc(S(=O)(=O)N2CCCCC2)cc1	none
COc1ccc(OCC(=O)Nc2cccc(NC(=O)COc3ccc(OC)cc3)n2)cc1	sdo1 growth 3.1 | sdo1 rescue conf inactive
CCOc1cc(OCC)nc(S(C)(=O)=O)n1	none (no result: MRP resist rev, CD11b adhes enh, CD11b adhes inh)
Cc1nn(Cc2ccc(Cl)cc2)c(C)c1NC(=O)CSc1n[nH]c(C)c1[N+](=O)[O-]	sdo1 growth 12 (no result: MRP resist rev, CD11b adhes enh, CD11b adhes inh) | sdo1 rescue conf 0.06
CC12CCC(c3c1nc1ccccc1[n+]3[O-])C2(C)C (configuration not stated)	sdo1 growth 5.4 (no result: MRP resist rev, CD11b adhes enh, CD11b adhes inh) | sdo1 rescue conf 0.08
CC1CCN(C(=O)C2CCC(CNS(=O)(=O)c3cccc4cccnc34)CC2)CC1 (configuration not stated)	sdo1 growth 9.6 (no result: Phagocyt inh) | sdo1 rescue conf inactive
NS(=O)(=O)c1ccc(NC(=O)CSC2=NC(=O)C(c3ccccc3)C(=O)N2)cc1 (configuration not stated)	sdo1 growth 8.68 | sdo1 rescue conf inactive
O=C1N=C(N2CCCCC2)SC1=C1CCCCC1	none (no result: Phagocyt inh)
COCCN1C(=O)N[C@@H](c2ccc(Br)cc2)C(C(C)=O)=C1C	none (no result: MRP resist rev, CD11b adhes enh, CD11b adhes inh, Phagocyt inh)
CCCNC(=O)CS(=O)(=O)Cc1nc(-c2cccc(OC)c2)oc1C	none
COc1cc(-c2nc(-c3cccc(C)c3)no2)cc(OC)c1OC	none (no result: CD11b adhes enh, CD11b adhes inh, Phagocyt inh)
Cc1cccc(-n2ncc3c(N4CCCC4)ncnc32)c1	none (no result: CD11b adhes enh, CD11b adhes inh, Phagocyt inh)
CCN(CC)CCCNC(=O)c1sc2nc(-c3ccc(F)cc3)cn2c1C	sdo1 growth 3.6 | sdo1 rescue conf 0.083
COCCn1c(=NC(=O)c2cc(-c3cccs3)nc3ccccc23)sc2cc(S(N)(=O)=O)ccc21	sdo1 growth 9.4 (no result: MRP resist rev, CD11b adhes enh, CD11b adhes inh) | sdo1 rescue conf 0.071
O=C(/C=C1\NCC2c3ccccc3CCN2C1=O)c1ccccc1 (configuration not stated)	none (no result: MRP resist rev)
CCOC(=O)c1cccc(NC(=O)C(NS(=O)(=O)c2ccc3c(c2)CCN3C(C)=O)C(C)C)c1 (configuration not stated)	none (no result: MRP resist rev)
CC(C)(C)c1cc(N)on1	none (no result: MRP resist rev, CD11b adhes enh, CD11b adhes inh)
CCCCCCCC(=O)NC(Nc1ccc(S(N)(=O)=O)cc1)C(Cl)(Cl)Cl (configuration not stated)	sdo1 growth 3.1 (no result: MRP resist rev, CD11b adhes enh, CD11b adhes inh, Phagocyt inh) | sdo1 rescue conf 0.1
Cn1c(N)c(C(=O)COC(=O)c2cc(-c3ccccc3)nc3ccccc23)c(=O)n(Cc2ccccc2)c1=O	none (no result: MRP resist rev, CD11b adhes enh, CD11b adhes inh, Phagocyt inh)
COc1ccccc1-c1nnc(N(C)C(=O)C2CCCO2)s1 (configuration not stated)	none
CCOc1ccc(C(=O)NC(=S)Nc2ccccc2OC)cc1[N+](=O)[O-]	none (no result: MRP resist rev, CD11b adhes enh, CD11b adhes inh) | sdo1 rescue conf 0.077
CC(/C=C1\N=C(SCc2ccccc2Cl)SC1=O)=C\c1ccccc1	none (no result: MRP resist rev, CD11b adhes enh, CD11b adhes inh, Phagocyt inh)
COc1ccc(NC(=O)CSc2nnc(CN3CCOCC3)n2-c2ccccc2)cc1Cl	sdo1 growth 3.5 (no result: CD11b adhes enh, CD11b adhes inh) | sdo1 rescue conf inactive
Cc1csc(NC(=O)CCC(=O)N(CC(=O)NC2CCCC2)Cc2ccco2)n1	none (no result: MRP resist rev)
O=C(Cn1nc(Cc2cccnc2)c2ccccc2c1=O)NCc1ccc(F)cc1	none
CC(C)c1ccc2c(c1)C1Cc3ccccc3C1N2 (configuration not stated)	none (no result: MRP resist rev, CD11b adhes enh, CD11b adhes inh)
O=C(CCCn1c(=O)c2sccc2n(Cc2ccc(F)cc2)c1=O)NCc1ccco1	none
O=S(=O)(c1ccc(Cl)c(NC(=S)Nc2cccc(O)c2)c1)N1CCOCC1	sdo1 growth 15 (no result: MRP resist rev, CD11b adhes enh, CD11b adhes inh) | sdo1 rescue conf inactive
O=C(CC12CC3CC(CC(C3)C1)C2)NCC(=O)N1CCCC1	sdo1 growth 3.97 | sdo1 rescue conf inactive
O=C(NC(=S)Nc1ccccc1N1CCCC1)c1ccc(-c2cccc([N+](=O)[O-])c2)o1	none
O=C(NCc1ccccc1Cl)c1ccccc1CCc1ccccc1	sdo1 growth 7.1 (no result: MRP resist rev, CD11b adhes enh, CD11b adhes inh) | sdo1 rescue conf 0.082
CCC(=O)N/N=C(\C)CC(=O)Nc1cccc([N+](=O)[O-])c1	none (no result: MRP resist rev, CD11b adhes enh, CD11b adhes inh)
O=C(Nc1ccccc1)C1CC=CCC1C(=O)OCC1CCCO1 (configuration not stated)	none
N#Cc1ccccc1Cn1c(=O)n(Cc2ccc(C(=O)NCc3ccco3)cc2)c(=O)c2ccccc21	none (no result: CD11b adhes enh, CD11b adhes inh, Phagocyt inh)
Cc1oc2cc(O)ccc2c(=O)c1-c1cnn(-c2ccccc2)c1	sdo1 growth 4.97 (no result: MRP resist rev, Phagocyt inh) | sdo1 rescue conf inactive
COc1ccc(OCC(=O)Nc2cccc3cccnc23)cc1	none
CCN1CCCC1CNC(=O)CCNC(=O)c1cc(OC)c(OC)c(OC)c1 (configuration not stated)	sdo1 growth 3.3 | sdo1 rescue conf 0.083
COC(CNC(=O)C(=O)NCC1OCCN1C(=O)c1ccc(Cl)cc1)OC (configuration not stated)	none (no result: MRP resist rev, CD11b adhes enh, CD11b adhes inh, Phagocyt inh)
COc1ccc(OC)c(NC(=O)c2cnc(Nc3ccccc3OC)c3ccccc23)c1	none (no result: MRP resist rev, CD11b adhes enh, CD11b adhes inh)
O=C(NNC(=O)c1cc(-c2ccccc2)n(-c2ccccc2)n1)c1cccc([N+](=O)[O-])c1	none (no result: MRP resist rev)
CCN(CC)S(=O)(=O)c1cccc(NC(=O)COC(=O)CCC(=O)c2ccc(F)cc2)c1	none (no result: MRP resist rev, CD11b adhes enh, CD11b adhes inh)
NC(=O)c1ccccc1-c1nc(-c2ccccc2)no1	sdo1 growth 11 | sdo1 rescue conf inactive
CC(C)CC(NC(=O)COc1ccccc1)C(=O)O (configuration not stated)	none
COCCNCCCCOc1c(Cl)cc(C)cc1Br	none (no result: MRP resist rev)
CC(C)NC(=O)CSCc1cccc(Br)c1	sdo1 growth 5.16 | sdo1 rescue conf inactive
Cc1nn(Cc2ccccc2)c(C)c1NC(=O)c1cccs1	none (no result: MRP resist rev, CD11b adhes enh, CD11b adhes inh)
c1ccc(Oc2cccc(NC3=NCCC3)c2)cc1	sdo1 growth 15 | sdo1 rescue conf inactive
Cc1cc(Cl)c(OCCCNCc2ccccc2)c(Br)c1	sdo1 growth 4.2 (no result: MRP resist rev) | sdo1 rescue conf inactive
O=C1NC(=O)C2(COC(c3cccnc3)OC2)S1 (configuration not stated)	none (no result: MRP resist rev, CD11b adhes enh, CD11b adhes inh, Phagocyt inh)
Cc1ccc(/C(O)=C2\C(=O)C(=O)N(CC(C)O)C2c2cccc(F)c2)cc1 (configuration not stated)	none (no result: CD11b adhes enh, CD11b adhes inh) | sdo1 rescue conf inactive
CC(=O)c1sc(NC(=O)c2cc3c(C)nn(-c4ccccc4)c3s2)nc1C	sdo1 growth 4 | sdo1 rescue conf 0.11
CC(/C=C1\SC(=O)N(CC(=O)Nc2cccc(O)c2)C1=O)=C\c1ccccc1	none (no result: MRP resist rev)
CCOC(=O)c1cnn(Cc2ccccc2)c1N	sdo1 growth 6.1 (no result: CD11b adhes enh, CD11b adhes inh, Phagocyt inh) | sdo1 rescue conf inactive
CC(C)NC1CS(=O)(=O)CC1O (configuration not stated)	sdo1 growth 5.5 | sdo1 rescue conf 0.095
CN1CCN(CC(=O)N/N=C\c2c[nH]c3ccccc23)CC1	none (no result: MRP resist rev, CD11b adhes enh, CD11b adhes inh)
